What was measured:
U-2932 [1] = assay: growth inhibition by drug alone (1 - RLU/untreated control) (fraction); higher = stronger inhibition; details: 177Lu-lilotomab satetraxetan 0 ug/ml
In short: (§1)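 Compound doses on the pre-printed Selleck Cambridge Cancer Compound library plates were 10/100 nM for RIVA cells and 10/1,000 nM for U-2932 cells, seeded at 3,000 cells/well. Before seeding, cells were washed after 18 h with or without a radiolabelled anti-CD37 antibody conjugate (~600 MBq/mg; 0.5 µg/ml RIVA, 1 µg/ml U-2932). Growth inhibition was derived from RealTime-Glo luminescence relative to untreated no-drug control wells. Readings were taken daily starting on day 3, each after 1 h at 37°C, and each well's RLU was divided by the mean of 48 such wells per plate and subtracted from 1.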

RIVA [2] = assay: as above; details: 177Lu-lilotomab satetraxetan 0 ug/ml
In short: as §1

U-2932 [3] = assay: growth inhibition by drug plus 177Lu-lilotomab satetraxetan (1 - RLU/untreated control) (fraction); higher = stronger inhibition; details: 177Lu-lilotomab satetraxetan 1 ug/ml
In short: as §1

RIVA [4] = assay: as above; details: 177Lu-lilotomab satetraxetan 0.5 ug/ml
In short: as §1

Structure (SMILES) | growth inhibition by drug alone (U-2932 [1]; 10 nM, time (day): 3) | growth inhibition by drug alone (U-2932 [1]; 10 nM, time (day): 4) | growth inhibition by drug alone (U-2932 [1]; 10 nM, time (day): 5) | growth inhibition by drug alone (U-2932 [1]; 10 nM, time (day): 6) | growth inhibition by drug alone (U-2932 [1]; 1000 nM, time (day): 3) | growth inhibition by drug alone (U-2932 [1]; 1000 nM, time (day): 4) | growth inhibition by drug alone (U-2932 [1]; 1000 nM, time (day): 5) | growth inhibition by drug alone (U-2932 [1]; 1000 nM, time (day): 6) | growth inhibition by drug alone (RIVA [2]; 10 nM, time (day): 3) | growth inhibition by drug alone (RIVA [2]; 10 nM, time (day): 4) | growth inhibition by drug alone (RIVA [2]; 10 nM, time (day): 5) | growth inhibition by drug alone (RIVA [2]; 10 nM, time (day): 6) | growth inhibition by drug alone (RIVA [2]; 100 nM, time (day): 3) | growth inhibition by drug alone (RIVA [2]; 100 nM, time (day): 4) | growth inhibition by drug alone (RIVA [2]; 100 nM, time (day): 5) | growth inhibition by drug alone (RIVA [2]; 100 nM, time (day): 6) | growth inhibition by drug plus 177Lu-lilotomab satetraxetan (U-2932 [3]; 10 nM, time (day): 3) | growth inhibition by drug plus 177Lu-lilotomab satetraxetan (U-2932 [3]; 10 nM, time (day): 4) | growth inhibition by drug plus 177Lu-lilotomab satetraxetan (U-2932 [3]; 10 nM, time (day): 5) | growth inhibition by drug plus 177Lu-lilotomab satetraxetan (U-2932 [3]; 10 nM, time (day): 6) | growth inhibition by drug plus 177Lu-lilotomab satetraxetan (U-2932 [3]; 1000 nM, time (day): 3) | growth inhibition by drug plus 177Lu-lilotomab satetraxetan (U-2932 [3]; 1000 nM, time (day): 4) | growth inhibition by drug plus 177Lu-lilotomab satetraxetan (U-2932 [3]; 1000 nM, time (day): 5) | growth inhibition by drug plus 177Lu-lilotomab satetraxetan (U-2932 [3]; 1000 nM, time (day): 6) | growth inhibition by drug plus 177Lu-lilotomab satetraxetan (RIVA [4]; 10 nM, time (day): 3) | growth inhibition by drug plus 177Lu-lilotomab satetraxetan (RIVA [4]; 10 nM, time (day): 4) | growth inhibition by drug plus 177Lu-lilotomab satetraxetan (RIVA [4]; 10 nM, time (day): 5) | growth inhibition by drug plus 177Lu-lilotomab satetraxetan (RIVA [4]; 10 nM, time (day): 6) | growth inhibition by drug plus 177Lu-lilotomab satetraxetan (RIVA [4]; 100 nM, time (day): 3) | growth inhibition by drug plus 177Lu-lilotomab satetraxetan (RIVA [4]; 100 nM, time (day): 4) | growth inhibition by drug plus 177Lu-lilotomab satetraxetan (RIVA [4]; 100 nM, time (day): 5) | growth inhibition by drug plus 177Lu-lilotomab satetraxetan (RIVA [4]; 100 nM, time (day): 6)
Cc1[nH]c(/C=C2\C(=O)Nc3ccc(S(=O)(=O)N(C)c4cccc(Cl)c4)cc32)c(C)c1C(=O)N1CCN(C)CC1 | -0.0104 | 0.00253 | -0.0727 | -0.198 | -0.0486 | -0.0391 | -0.0232 | 0.0376 | -0.187 | -0.174 | -0.209 | -0.352 | -0.317 | -0.305 | -0.286 | -0.342 | -0.0184 | 0.0537 | 0.0856 | 0.0845 | -0.011 | 0.0937 | 0.135 | 0.249 | – | – | – | – | – | – | – | –
COc1ccc(-c2ccc3c(N4CCOC[C@@H]4C)nc(N4CCOC[C@@H]4C)nc3n2)cc1CO | – | – | – | – | – | – | – | – | 0.0033 | -0.0925 | -0.125 | -0.292 | 0.617 | 0.609 | 0.575 | 0.472 | 0.124 | 0.14 | 0.163 | 0.253 | 0.899 | 0.893 | 0.902 | 0.923 | 0.495 | 0.529 | 0.545 | 0.545 | 0.749 | 0.763 | 0.762 | 0.744
CCOc1ccc(Cc2cc([C@@H]3O[C@H](CO)[C@@H](O)[C@H](O)[C@H]3O)ccc2Cl)cc1 [Dapagliflozin] | 0.142 | 0.11 | -0.0277 | -0.0754 | 0.0652 | 0.0655 | 0.0265 | -0.143 | 0.0261 | 0.0489 | -0.0941 | -0.357 | -0.159 | -0.0453 | -0.0994 | -0.161 | 0.0831 | 0.139 | 0.185 | 0.224 | 0.0836 | 0.124 | 0.161 | 0.282 | – | – | – | – | – | – | – | –
CCN(CC)CCNC(=O)c1c(C)[nH]c(/C=C2\C(=O)Nc3ccc(F)cc32)c1C [Sunitinib Malate (Sutent)] | – | – | – | – | – | – | – | – | -0.117 | -0.163 | -0.216 | -0.511 | -0.295 | -0.315 | -0.325 | -0.492 | -0.0903 | -0.0528 | -0.026 | 0.0273 | -0.0792 | -0.017 | -0.0458 | -0.033 | 0.291 | 0.452 | 0.477 | 0.49 | 0.257 | 0.374 | 0.387 | 0.364
CCOC(=O)[C@@H](C)Oc1cccc2c(=O)n(CC(=O)Nc3ccc4c(c3)OCCO4)ccc12 | – | – | – | – | – | – | – | – | -0.12 | -0.131 | -0.182 | -0.361 | 0.0368 | -0.0449 | -0.0731 | -0.142 | -0.0102 | 0.0168 | 0.0306 | 0.145 | -0.139 | -0.0327 | -0.0266 | -0.0505 | 0.384 | 0.517 | 0.542 | 0.536 | 0.305 | 0.424 | 0.427 | 0.414
CC(C)(C)c1ccc(S(=O)(=O)/C=C/C#N)cc1 | – | – | – | – | – | – | – | – | -0.0115 | -1.37e-05 | -0.0516 | -0.202 | -0.0892 | -0.063 | -0.0854 | -0.195 | -0.0145 | 0.0216 | 0.0584 | 0.0727 | 0.517 | 0.565 | 0.534 | 0.533 | 0.438 | 0.555 | 0.567 | 0.581 | 0.452 | 0.513 | 0.508 | 0.495
C[C@@H](N)[C@H]1CC[C@H](C(=O)Nc2ccncc2)CC1 | – | – | – | – | – | – | – | – | -0.062 | -0.109 | -0.134 | -0.231 | -0.413 | -0.366 | -0.399 | -0.522 | -0.0365 | 0.0334 | 0.0633 | 0.082 | -0.014 | 0.0434 | 0.0766 | 0.194 | 0.59 | 0.588 | 0.605 | 0.619 | 0.339 | 0.452 | 0.463 | 0.469
c1ccc(-c2nn3c(c2-c2ccnc4cc(OCCN5CCOCC5)ccc24)CCC3)nc1 | 0.0304 | 0.0254 | 0.0259 | -0.126 | 0.0168 | -0.0245 | -0.0928 | -0.157 | -0.0878 | -0.000924 | -0.142 | -0.487 | -0.472 | -0.252 | -0.3 | -0.522 | 0.0114 | 0.0692 | 0.139 | 0.155 | -0.0195 | 0.0208 | 0.0497 | 0.121 | – | – | – | – | – | – | – | –
COc1cc(OC2CCN(C)CC2)ccc1Nc1ncc2c(n1)n(C1CCCC1)c(=O)n2C | – | – | – | – | – | – | – | – | -0.233 | -0.291 | -0.358 | -0.453 | -0.524 | -0.553 | -0.545 | -0.66 | -0.087 | -0.0366 | 0.0152 | 0.102 | -0.121 | -0.0709 | -0.0115 | 0.128 | 0.539 | 0.578 | 0.601 | 0.587 | 0.355 | 0.432 | 0.453 | 0.479
